Laboratory results: PubChem BioAssay (EPA / NIEHS)
Some structures have more than one record in an assay (separate samples or runs), and their calls can disagree. Active and inactive are the calls of the source. Rule for the calls: active = hit-call score of the fitted dose curve at least 0.9, where 1 is the maximum; inactive = score below 0.9.

Target: Cellular tumor antigen p53 (Homo sapiens) (UniProt P04637)
Sequence (P04637 whole entry, looked up): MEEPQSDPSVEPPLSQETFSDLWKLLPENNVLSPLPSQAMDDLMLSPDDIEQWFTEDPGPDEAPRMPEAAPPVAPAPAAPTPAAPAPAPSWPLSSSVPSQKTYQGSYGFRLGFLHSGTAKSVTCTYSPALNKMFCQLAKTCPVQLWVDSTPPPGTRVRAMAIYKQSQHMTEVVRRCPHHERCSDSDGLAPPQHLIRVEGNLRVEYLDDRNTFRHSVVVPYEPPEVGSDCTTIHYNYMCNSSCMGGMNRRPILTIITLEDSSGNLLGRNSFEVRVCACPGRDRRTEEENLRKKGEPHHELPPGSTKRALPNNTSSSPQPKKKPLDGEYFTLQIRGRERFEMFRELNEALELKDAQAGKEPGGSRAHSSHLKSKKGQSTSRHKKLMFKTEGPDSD
Assay: ATG_p53_CIS: Attagene CIS-FACTORIAL HepG2 Assay for human p53 Transcription Factor (AID 2282994)
Details: HepG2 p53 cis-element reporter, Attagene mRNA; actives raise or lower the signal
Procedure, shortened: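 Multiplexed reporter mRNA assay in human HepG2 liver cells; cis-regulated units report endogenous factor activity. Values come from bidirectional curve fitting against DMSO negative control after 24 h treatment.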
In the case of `CC(O)C#N` (stereo not given), the outcome was “inactive”.
For `CCCCc1ccc(O)cc1`, the outcome was “inactive”.
With `CC(Cl)CN(C)C` (stereo not given) the outcome was “inactive”.
For `Cc1cccc(N)c1`, the outcome was “inactive”.
For `Cc1cc(C)c(C(=O)P(=O)(c2ccccc2)c2ccccc2)c(C)c1`, the outcome was “inactive”.
With `FC(F)(F)C(F)(C(F)(F)F)C(F)(F)C(F)(F)CC1CO1` (stereo not given) the outcome was “inactive”.
For `COP(=O)(O)OC`, the outcome was “inactive”.
For `CO/N=C(/C(=O)OC)c1ccccc1COc1ccccc1C`, the outcome was “inactive”.
In the case of `CC(O)C(F)(F)C(F)(F)F` (stereo not given), the outcome was “inactive”.
With `CCCCN(CC)C(=O)SCCC` the outcome was “inactive”.
For `N#Cc1ccc(O)cc1`, the outcome was “inactive”.
In the case of `OCC(F)(F)OC(F)(F)C(F)(F)OC(F)(F)C(F)(F)OC(F)(F)F`, the AC50 was 76.8 µM (active) and the outcome was “inactive”.
With `Clc1ccc(Oc2ccccc2)cc1` the outcome was “inactive”.

Read-out: not listed separately
Assay: BSK_3C_TissueFactor: BioMAP Diversity Plus: 3C Assay for Tissue Factor Biomarker Activity (AID 2282997)
Details: BioMAP 3C HUVEC, tissue factor biomarker readout; actives raise or lower the signal
Procedure, shortened: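 Dosing of human umbilical vein endothelial cells preceded a 24 h incubation. Tissue Factor was then read by ELISA, with increases and decreases both scored relative to DMSO controls.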
For `OCC(F)(F)OC(F)(F)C(F)(F)OC(F)(F)C(F)(F)OC(F)(F)CO`, the outcome was “inactive”.
For `CCCCOCCOP(=O)(OCCOCCCC)OCCOCCCC`, the outcome was “inactive”.
For `c1cc2c3c(cccc3c1)CC2`, the outcome was “inactive”.
With `O=S(=O)(F)C(F)(F)C(F)(F)C(F)(F)C(F)(F)C(F)(F)C(F)(F)C(F)(F)C(F)(F)F` the outcome was “inactive”.
In the case of `N#Cc1c(-c2ccc(Cl)cc2)[nH]c(C(F)(F)F)c1Br`, the AC50 was 20 µM (active).
For `ClC(Cl)=C(c1ccc(Cl)cc1)c1ccccc1Cl`, the AC50 was 20 µM (active).
With `CCN(CC)c1ccccc1` the outcome was “inactive”.
With `O=C(O)C1C(C(=O)O)C2(Cl)C(Cl)=C(Cl)C1(Cl)C2(Cl)Cl` (stereo not given) the outcome was “inactive”.
In the case of `CCCCCCCc1ccc(O)cc1`, the AC50 was 38 µM (active).
With `COC(=O)C(F)(F)C(F)(F)OC(F)(C(F)(F)F)C(F)(F)OC(F)=C(F)F` (stereo not given) the outcome was “inactive”.
With `CC(Cl)CN(C)C` (stereo not given) the outcome was “inactive”.
